Common to all, as to conditions: concentration: 10 µM; 24 h
Experiment [1] deals with HCC1569. The experiment can be described thus: cell number relative to DMSO (% of DMSO); higher = more cells (less growth inhibition / toxicity). The method in brief: (§1)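 HCC1569 and TDF cells were seeded at 800 per well in 384-well plates in RPMI with 10% FBS and treated with compounds at 10 µM for 24 h at 37 °C, in triplicate. After fixation in 3.7% formaldehyde, cells were stained with a rabbit anti-H1.0 antibody, an AlexaFluor 647 secondary and DAPI, and six fields per well were imaged at ×10. H1.0 nuclear intensity or cell number is given as percent of the plate control, using the median of replicates, with HCC1569 values smoothed for positional effects.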

Experiment [2] has as its system TDF. The description is as above. The method in brief:
as §1

In experiment [3] the test system is TDF. As to the kind of experiment: H1.0 immunofluorescence intensity relative to DMSO (% of DMSO); higher = stronger H1.0 induction, active = 120 or more. The method in brief:
as §1

The test system of experiment [4] is HCC1569. As to the kind of experiment: H1.0 immunofluorescence intensity relative to DMSO (% of DMSO); higher = stronger H1.0 induction, active = 140 or more. The method in brief: as §1

± gives the standard deviation of the averaged measurements.
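Wherever H1.0 immunofluorescence intensity relative to DMSO is given: TDF is a line of transformed human dermal fibroblasts of mesenchymal origin.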
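Wherever cell number relative to DMSO is given: TDF denotes transformed human dermal fibroblasts of mesenchymal origin.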

On to `CCCCCC(O)CCCC(=O)[O-].[Na+]` (stereo not drawn) [5-hydroxydecanoic acid sodium], for which the cell number with HCC1569 [1] turned out to be 99.5; in the experiment on TDF [2], 96. The values for the H1.0 immunofluorescence intensity in the experiment with TDF [3] and with HCC1569 [4] were 99.5 (inactive) and 114 (inactive), respectively.
Consider `CCCCCC(O)C=CC1C(O)CC(O)C1CC(=O)CCCCC(=O)O` (stereo not drawn) [6-Keto-prostaglandin F1a], for which the cell number is 101 in the experiment on HCC1569 [1] and 91.3 with TDF [2]. The H1.0 immunofluorescence intensity with TDF [3] is 102 (inactive); in the experiment on HCC1569 [4] it was 108 (inactive).
For `CCC1(C)CC(=O)NC1=O` (stereo not drawn) [Ethosuximide], in that order: 102, 98.8, 94.1 (inactive) and 88 (inactive).
The corresponding values for `CCCCCC=CCC=CC=CC=CC(SCC(N)C(=O)NCC(=O)O)C(O)CCCC(=O)O` (stereo not drawn) [Leukotriene D4] are 106, 99.8, 92.1 (inactive) and 97.3 (inactive).
For `CCC1(O)CC2CN(CCc3c([nH]c4ccccc34)C(C(=O)OC)(c3cc4c(cc3OC)N(C)C3C(O)(C(=O)OC)C(OC(C)=O)C5(CC)C=CCN6CCC43C65)C2)C1.O=S(=O)(O)O` (stereo not drawn) [Vinblastine sulfate], the cell number in the experiment on HCC1569 [1] stood at 53.3; in the experiment on TDF [2], 11.2. The H1.0 immunofluorescence intensity was 156 (active) with TDF [3] and 131 (inactive) with HCC1569 [4].
In the case of `CC(C)C(=O)Nc1ccc([N+](=O)[O-])c(C(F)(F)F)c1` [Flutamide], the results for the cell number in the experiment with HCC1569 [1] and with TDF [2] were 81.3 ± 22 and 66.1 ± 48, respectively. In addition, the figures for the H1.0 immunofluorescence intensity in the experiment on TDF [3] and with HCC1569 [4] were 112 (inactive) and 135 (inactive), respectively.
On to `Cl.Cn1c(=O)c(Oc2ccc(F)cc2F)cc2cnc(NC3CCOCC3)nc21`, for which the results for the cell number with HCC1569 [1] and in the experiment with TDF [2] were 99.9 and 99.2, respectively. Besides, the H1.0 immunofluorescence intensity in the experiment on TDF [3] was 89 (inactive); with HCC1569 [4], 102 (inactive).
On to `C(=Cc1ccccc1)CN1CCN(C(c2ccccc2)c2ccccc2)CC1` [Cinnarizine], for which the values for the cell number in the experiment on HCC1569 [1] and in the experiment on TDF [2] were 74.9 and 74.1, respectively. Further, the H1.0 immunofluorescence intensity in the experiment with TDF [3] was 106 (inactive); in the experiment on HCC1569 [4], 101 (inactive).
For `Cl.NOCC(=O)O.NOCC(=O)O` [O-(Carboxymethyl)hydroxylamine hemihydrochloride], the cell number in the experiment on HCC1569 [1] amounted to 107; in the experiment with TDF [2], 97.9. Moreover, the results for the H1.0 immunofluorescence intensity in the experiment with TDF [3] and with HCC1569 [4] were 99.1 (inactive) and 105 (inactive), respectively.
With `CC(O)C(CO)NC(=O)C1CSSCC(NC(=O)C(N)Cc2ccccc2)C(=O)NC(Cc2ccccc2)C(=O)NC(Cc2c[nH]c3ccccc23)C(=O)NC(CCCCN)C(=O)NC(C(C)O)C(=O)N1` (stereo not drawn) [Octreotide], the cell number in the experiment with HCC1569 [1] was 106; in the experiment with TDF [2], 98.5. Moreover, the values for the H1.0 immunofluorescence intensity with TDF [3] and in the experiment with HCC1569 [4] were 103 (inactive) and 98.9 (inactive), respectively.
For `Cl.N[C@@H](Cc1cnc[nH]1)C(=O)O` [L-Histidine hydrochloride], in that order: 101, 109, 99 (inactive) and 95.8 (inactive).
For the compound `COC1=C(OC)C(=O)C(CCCCCCCCCCO)=C(C)C1=O` [Idebenone], the cell number with HCC1569 [1] came out at 101.26 ± 0.079; in the experiment on TDF [2] it was 96.02 ± 0.62. For the same compound, the H1.0 immunofluorescence intensity with TDF [3] is 101 (inactive); with HCC1569 [4] it was 102 (inactive).
For `NC1CONC1=O` [D-Cycloserine], in that order: 98.8, 96.8, 97.5 (inactive) and 92.1 (inactive).
The corresponding values for `NC(=O)C(=O)[O-].[Na+]` [Sodium Oxamate] are 102, 105, 94 (inactive) and 93.5 (inactive).
For `Cl.NC(N)=NCCNS(=O)(=O)c1cccc2cnccc12` [HA-1004 hydrochloride], in that order: 103, 116, 87.2 (inactive) and 88.4 (inactive).
As for `O=C(c1cc(O)c(O)c([N+](=O)[O-])c1)c1ccccc1F`, the cell number in the experiment on HCC1569 [1] and in the experiment on TDF [2] was 106 in each case. Moreover, the values for the H1.0 immunofluorescence intensity in the experiment with TDF [3] and with HCC1569 [4] were 95.7 (inactive) and 99.2 (inactive), respectively.
As to `O=c1c(OC2OC(C(O)CO)C(O)C2O)c(-c2ccc(O)c(O)c2)oc2cc(O)cc(O)c12` (stereo not drawn) [Isoquercitrine], the cell number in the experiment on HCC1569 [1] amounted to 103; in the experiment on TDF [2], 105. The H1.0 immunofluorescence intensity in the experiment with TDF [3] is 102 (inactive); in the experiment with HCC1569 [4], 87.9 (inactive).
For `O=C1CC(=O)c2c(Cl)c(Cl)c(Cl)c(Cl)c21` [4,5,6,7-tetrachloro-1H-indene-1,3(2H)-dione], in that order: 101, 103, 117 (inactive) and 99.1 (inactive).
The corresponding values for `C=C1C(=O)C23C(O)C1CCC2C12COC3(O)C(O)C1C(C)(C)CCC2O` (stereo not drawn) [Oridonin] are 80.4, 110, 93 (inactive) and 111 (inactive).
For `Cl.NC1(C(=O)O)CCCCC1` [1-Amino-1-cyclohexanecarboxylic acid hydrochloride], in that order: 100, 106, 95.3 (inactive) and 86.6 (inactive).
Turning to `COc1ccc2c(c1)c(CC(=O)O)c(C)n2C(=O)c1ccccc1` [1-benzoyl-5-methoxy-2-methylindole-3-acetic acid], the figures for the cell number in the experiment on HCC1569 [1] and in the experiment with TDF [2] were 101 and 104, respectively. Moreover, the values for the H1.0 immunofluorescence intensity in the experiment on TDF [3] and in the experiment on HCC1569 [4] were 96.8 (inactive) and 93.1 (inactive), respectively.
The corresponding values for `CC1OC(OC2C(Oc3cc(O)c4c(=O)c(O)c(-c5ccc(O)cc5)oc4c3)OC(CO)C(O)C2O)C(O)C(O)C1O` (stereo not drawn) [Kaempferol-7-neohesperidoside] are 98.8, 99.4, 95.8 (inactive) and 87.9 (inactive).

The values above are taken from the supplement of paper PMC7156485.
